Experimental data published in PubChem BioAssay (NCI).
The panel holds about 79,000 compounds, 15% with a hit somewhere; the sample as a whole holds those more often. No stated cut-off is given here; in the data, active means growth inhibition above about 70%; inactive means the rest.

Experiments:
[1] = NCI Yeast Anticancer Drug Screen. Data for the rad50 strain (AID 155);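 further: 0% = growth of vehicle-only cultures of the same strain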; details: S. cerevisiae rad50 strain growth inhibition; at 50.0 µM; active compounds read high
Method in brief: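 A DNA repair-deficient yeast mutant serves as the test organism; compound-induced growth inhibition is calculated against vehicle-treated cells.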

[2] = NCI Yeast Anticancer Drug Screen. Data for the mec2-1 strain (AID 157); details: S. cerevisiae mec2-1 strain, at 50.0 µM, active compounds read high
Method in brief: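 Mutant yeast (mec2-1) grown with compound; growth inhibition relative to vehicle control reported.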

[3] = NCI Yeast Anticancer Drug Screen. Data for the sgs1 mgt1 strain (AID 161);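 further: 0% = growth of cultures given vehicle only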; details: S. cerevisiae sgs1 mgt1 strain, at 50.0 µM, active compounds read high
Method in brief: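 Percent growth inhibition was derived by comparing compound-exposed mutant yeast with vehicle-exposed cultures. The strain carries alterations in DNA damage repair.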

[4] = NCI Yeast Anticancer Drug Screen. Data for the cln2 rad14 strain (AID 165);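 further: 0% = growth equal to vehicle treated cultures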; details: S. cerevisiae cln2 rad14 strain, at 50.0 µM, active compounds read high
Method in brief: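 Readout is yeast growth inhibition versus vehicle-treated controls, using a strain with cln2 and rad14 alterations exposed to compound.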

[5] = NCI Yeast Anticancer Drug Screen. Data for the bub3 strain (AID 167); details: S. cerevisiae bub3 mutant strain, at 50.0 µM, active compounds read high
Method in brief: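 Inhibition values come from growth of compound-treated mutant yeast normalised to vehicle-treated controls.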

[6] = NCI Yeast Anticancer Drug Screen. Data for the mlh1 rad18 strain (AID 175); details: S. cerevisiae mlh1 rad18 strain growth inhibition; at 50.0 µM; active compounds read high
Method in brief: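 Genetically defined yeast (DNA repair-deficient) exposed to compounds; growth inhibition determined relative to vehicle.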

Measured: growth inhibition

CC(=O)Nc1ccc(C(=O)N2N=C(C)/C(=C/c3cccc([N+](=O)[O-])c3)C2=O)cc1
inactive: [1] -9.8% | [2] -17.6% | [3] -47.5% | [4] 2.55% | [5] -21.9% | [6] -32.2%

COc1ccccc1C1c2cc3c(cc2OC(C)(OC)C1C)OCO3 (configuration not stated)
inactive: [1] -3.4% | [2] -17.2% | [3] 18.1% | [4] -12.7% | [5] -10.2% | [6] 14.1%

COc1cccc(OC)c1/C=C1\N=C(c2ccccc2)OC1=O
inactive: [1] -1.4% | [2] -1.4% | [3] 2.55% | [4] -56.9% | [5] 5.55% | [6] -9.25%

O=C1c2ccc3c([nH]c4ccccc43)c2C(=O)N1c1ccccc1
inactive: [1] 19.7% | [2] -2% | [3] 21.8% | [4] 11.9% | [5] 13.3% | [6] 7.35%

O=c1cc(-c2cccnc2)oc2ccc(Cl)cc12
inactive: [1] 59.8% | [2] -2.8% | [3] 7.7% | [4] -33.9% | [5] 11.2% | [6] 5.85%

CC(O)CN=Cc1ccccc1 (configuration not stated)
inactive: [1] -16.6% | [2] 21.9% | [3] -11.2% | [4] -41.4% | [5] -11.5% | [6] -18.8%

CCOC(=O)NC(Nc1ccc(F)c(F)c1)(C(=O)OCC)C(F)(F)F (configuration not stated)
inactive: [1] 5.4% | [2] -1.3% | [3] -9.1% | [4] 15.4% | [5] 9.75% | [6] 39.5%

Cc1nc2ccccc2nc1C1=C(O)c2ccccc2CC1=O
inactive: [1] 0.85% | [2] 8.6% | [3] 10.1% | [4] -71.2% | [5] -10.2% | [6] 1.35%

N#C/C(=C(/N)N1CCOCC1)N1CCOCC1
inactive: [1] -18.4% | [2] -8.95% | [3] -9.15% | [4] -13.6% | [5] 16.1% | [6] -4.2%

O=C(Cc1ccccc1)N/N=C\Cc1ccccc1
inactive: [1] -4.85% | [2] 22.8% | [3] 20.8% | [4] -14.1% | [5] -2.35% | [6] 2.25%

CC(=O)c1cc(C)oc1C
inactive: [1] -5.1% | [2] -8.25% | [3] -12.8% | [4] -32.1% | [5] 2.8% | [6] 12.9%

CCNc1nc2ccccc2nc1NCC
inactive: [1] -18.1% | [2] -5.6% | [3] 1.45% | [4] 16.1% | [5] -13.3% | [6] 3.15%

O=Cc1cc(O)ccc1[N+](=O)[O-]
inactive: [1] 11.4% | [2] -19.2% | [3] -9.55% | [4] 13.3% | [5] -13.4% | [6] 16.1%

COc1ccc(-c2nc(N)nc3c2CN(CCCC(=O)O)C3=O)cc1
inactive: [1] -4.65% | [2] 30.3% | [3] -4.25% | [4] -30.8% | [5] 9.3% | [6] -10.4%

O=C(Nc1ccccc1O)c1ccc([N+](=O)[O-])cc1
inactive: [1] 2.2% | [2] 34.4% | [3] -4.4% | [4] -15.6% | [5] 20.4% | [6] 19.1%

S=C(NCN1CCCCC1)NCN1CCCCC1
inactive: [1] 9.55% | [2] 9.1% | [3] 4.95% | [4] -50.1% | [5] 23.8% | [6] 33.5%

O=C1NCCCC1O (configuration not stated)
inactive: [1] 0.5% | [2] -16.5% | [3] 8% | [4] 5.35% | [5] -6.1% | [6] -2.9%

Cc1cc2ccccc2n1S(=O)(=O)c1ccccc1
inactive: [1] 54% | [2] 45.4% | [3] 18.4% | [4] 35% | [5] 61% | [6] 66.3%

C=CCCN=C(SC)SC
inactive: [1] 3.8% | [2] 20.9% | [3] 16.2% | [4] -11.1% | [5] -0.9% | [6] 4.4%

CCN(CC)CCOc1ccc(/C(C#N)=C/c2ccc(OCCN3CCCCC3)cc2)cc1
inactive: [1] 35% | [2] 20.9% | [3] 57.3% | [4] 64.9% | [5] 26.2% | [6] 33.5%

CN(C)C(=S)SCC(=O)c1ccccc1
inactive: [1] -23.1% | [2] -27.6% | [3] -16.6% | [4] -20.2% | [5] -9.7% | [6] -10.6%

CCC(=O)c1ccc2c(ccc3ccccc32)c1O
inactive: [1] -18.3% | [2] -6.8% | [3] -4.15% | [4] -22.1% | [5] 2.85% | [6] -11.6%

O=C(O)CNC(=O)C(Cc1ccccc1)NC(=O)CNC(=O)C(CSC(c1ccccc1)c1ccccc1)NC(=O)C(CSC(c1ccccc1)(c1ccccc1)c1ccccc1)N1C(=O)c2ccccc2C1=O (configuration not stated)
inactive: [1] 1.5% | [2] 14.1% | [3] -3.7% | [4] -17.9% | [5] -7.05% | [6] 11%

CC(C)C(C)(O)C#CC(C)(O)C(C)C (configuration not stated)
inactive: [1] 1.4% | [2] 8.85% | [3] 3.25% | [4] -15.5% | [5] 23.9% | [6] 12.1%

c1ccc2c(c1)ccc1c3ccccc3ccc21
inactive: [1] 14.5% | [2] 10.9% | [3] 13.6% | [4] 25.6% | [5] 24.4% | [6] 17.6%

O=C(O)/C=C/c1ccc(C(NC(=O)N2C(=O)C=CC2=O)NC(=O)N2C(=O)C=CC2=O)cc1
inactive: [1] 37.8% | [2] 15.8% | [3] 42.3% | [4] 15.7% | [5] 13.3% | [6] 19%

CC(C)=CCC(C)c1ccccn1 (configuration not stated)
inactive: [1] -2.45% | [2] 5.5% | [3] 10.3% | [4] -12.8% | [5] 10.9% | [6] -4.2%

CC(NC(=O)OCC[P+](c1ccccc1)(c1ccccc1)c1ccccc1)C(=O)O (configuration not stated)
inactive: [1] -14.2% | [2] -4.35% | [3] -11.6% | [4] 3.45% | [5] -27.1% | [6] -55.2%

Cc1ccc2c(c1)[nH]c(=S)n2C=C(C#N)C#N
inactive: [1] -23.6% | [2] -42.4% | [3] -1.1% | [4] 0.75% | [5] -0.55% | [6] -5.15%

CCN(CC)CCNc1c(C)cccc1Cl
inactive: [1] -2.9% | [2] 3.5% | [3] -7.1% | [4] -26.2% | [5] 1% | [6] -1.5%

O=C1c2ccccc2C(=O)N1CCCO
inactive: [1] -4.55% | [2] -1.9% | [3] -15.4% | [4] -23.8% | [5] -17.7% | [6] 8.9%

CCc1ccc2c(c1)C(=O)c1c(c(-c3ccccc3)c3ccccc3c1-c1ccccc1)C2=O
inactive: [1] -5.95% | [2] -4.5% | [3] -6.4% | [4] -18.1% | [5] 13.8% | [6] 8.65%

CS(=O)(=O)OCCC(COS(C)(=O)=O)NC(=O)c1ccccc1 (configuration not stated)
inactive: [1] -3.75% | [2] -8.95% | [3] -2.85% | [4] -18.1% | [5] -10.3% | [6] -4.95%

CCC1(C(Cl)(Cl)Cl)C=CC(=O)C=C1
inactive: [1] 13% | [2] 13.3% | [3] -1.85% | [4] 12.8% | [5] 4.7% | [6] -21.1%

CCCCOC(=O)CCc1nc2c([nH]1)c(=O)n(C)c(=O)n2C
inactive: [1] 15.8% | [2] 8.9% | [3] 9.5% | [4] 42.4% | [5] 9.65% | [6] -0.45%

Fc1ccccc1-c1nnc(-c2ccc3ccccc3c2)o1
inactive: [1] 33.1% | [2] 14.8% | [3] 32.4% | [4] 23.9% | [5] 40.5% | [6] 14.7%

CN(C)P1(=O)N(c2ccc(Cl)cc2)P(=O)(N(C)C)N1c1ccc(Cl)cc1 (configuration not stated)
inactive: [1] -14.2% | [2] -35.6% | [3] -13.1% | [4] 2% | [5] -25% | [6] -13.3%

NC(C1SCCS1)C(O)C(O)C(O)CO (configuration not stated)
inactive: [1] -5.55% | [2] -27.6% | [3] -1.9% | [4] -3.7% | [5] 3.1% | [6] -3.95%

Cc1cc(NC(=O)COCC(=O)O)no1
inactive: [1] -7.15% | [2] -24.9% | [3] 5.65% | [4] 9.45% | [5] 0.6% | [6] -9.15%

O=c1[nH]nc(Cc2ccc(Cl)cc2)n1/N=C\CC/C=N\n1c(Cc2ccc(Cl)cc2)n[nH]c1=O
inactive: [1] -18.4% | [2] -0.9% | [3] -14.1% | [4] -4.05% | [5] -13.3% | [6] -3%

Cc1cccc(OC(=O)Oc2cccc(C)c2)c1
inactive: [1] -5.75% | [2] -9.25% | [3] -4.35% | [4] -15.7% | [5] 20.6% | [6] 31.1%

COc1cc(C(=O)OCCOC(=O)c2ccc(O)c(OC)c2)ccc1O
inactive: [1] 45.4% | [2] 13.8% | [3] 25.4% | [4] -25.5% | [5] 51.7% | [6] 40.5%
